According to PubChem BioAssay (Tox21):
Records with an inconclusive call do not appear. The source made the active and inactive calls. Unless noted, the call rests on the fitted dose curve; in most records, active means well fitted curve in the direction sought with a large enough effect in the repeat runs; inconclusive means weak or mixed curves; inactive means no such curve, though single readings can be large; an effect the other way counts as inactive or inconclusive.

Legend:
[1] = qHTS assay to identify small molecule agonists of H2AX (AID 1224845; active means well fitted activation curve with a large enough effect in the signal ratio in the repeat runs, not every such curve was filed as active; the % refers to the signal ratio)
Summary of the method: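 Wild-type CHO-K1 cells plated overnight, then exposed 3 hr at 37C to compounds at 15 concentrations (0.76% DMSO). Lysed, then HTRF anti-pH2AX(S139)-cryptate/anti-H2AX-d2 detection after 24 hr at room temperature; emissions 665 and 620 nm.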

[2] = qHTS assay to identify small molecule agonists of the hypoxia (HIF-1) signaling pathway (AID 1224846; active means well fitted activation curve with a large enough effect in the signal ratio in the repeat runs, not every such curve was filed as active; the % refers to the signal ratio)
Summary of the method: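 Reporter induction in HRE-bla ME-180 cells is taken as agonism: cells sit 5 hrs after plating, receive compounds or DMSO only, incubate 17 hrs at 37C under 5% CO2, and are loaded with CCF4-AM for beta-lactamase FRET measurement.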

[3] = qHTS assay to identify small molecule agonists of H2AX - cell viability counter screen (AID 1224847; calls by dose curve; further: top concentration of the series differs between compounds; nearly all actives have a fitted effect of over 30% in size)
Summary of the method: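 Wild-type CHO-K1 cells (10% FBS medium) were plated overnight at 37C, exposed to compounds at 15 concentrations for 3 hr at 37C (0.76% DMSO final), and viability was read as CellTiter-Glo luminescence after 30 min at room temperature.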

[4] = qHTS assay to identify small molecule antagonists of the estrogen related receptor (ERR) signaling pathway from Tox21 library (AID 1224848); further: nearly all actives have a fitted effect of over 50% in size
Summary of the method: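 First, 2,000 ERR cells per well were plated and held 6 h at 37 C/5% CO2. Next, compounds in DMSO were pinned in and left 18 h at 37 C. Finally, ONE-Glo was added and luminescence read after 30 min at room temperature.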

[5] = qHTS assay to identify small molecule agonists of the estrogen related receptor (ERR) signaling pathway from Tox21 library (AID 1224849; calls by dose curve; further: nearly all actives have a fitted effect of over 15% in size); conditions: ERR reporter cell line, ONE-Glo luciferase, 18 h; at 92.4 µM (top of the series) unless noted
Summary of the method: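 Tox21 compounds tested for ERR agonism in an NTP reporter cell line: 18 h treatment at 37 C, then ONE-Glo luminescence.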

[6] = qHTS RealTime-Glo MT Cell Viability Assay in HEK293 cells - 32 hour (AID 1224868); further: top concentration of the series differs between compounds; nearly all actives have a fitted effect of over 50% in size
Summary of the method: (§1)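 Quantitative high-throughput screen of the Tox21 10K library in HEK293: cells and RealTime-Glo reagents plated together, compound added at 5 h, luminescence monitored through 40 h at 37 C.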

[7] = A CellTox Green Cytotoxicity Assay to monitor cytotoxicity in HEK293 cells - 0 hour (AID 1224869); further: nearly all actives have a fitted effect of over 50% in size
Summary of the method: (§2)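 Tox21 screen in HEK293: membrane-impermeant cyanine dye fluoresces on binding dead-cell DNA; compound pinned 5 h post-seeding, plates held at 37 C, signal read repeatedly through 40 h.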

[8] = qHTS RealTime-Glo MT Cell Viability Assay in HepG2 cells - 40 hour (AID 1224870); further: nearly all actives have a fitted effect of over 50% in size
Summary of the method: (§3)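 HepG2 cells mixed with RealTime-Glo MT reagents (NanoLuc plus cell-permeant prosubstrate) were seeded at 600 cells/well, incubated 5 h at 37 C/5% CO2, then pinned with compounds in DMSO; nonlytic luminescence tracked viability during 40 h treatment.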

[9] = A CellTox Green Cytotoxicity Assay to monitor cytotoxicity in HEK293 cells - 40 hour (AID 1224871); further: nearly all actives have a fitted effect of over 45% in size
Summary of the method: as §2

[10] = qHTS RealTime-Glo MT Cell Viability Assay in HEK293 cells - 16 hour (AID 1224872)
Summary of the method: as §1

[11] = qHTS RealTime-Glo MT Cell Viability Assay in HepG2 cells - 8 hour (AID 1224873); further: nearly all actives have a fitted effect of over 55% in size
Summary of the method: as §3

[12] = qHTS RealTime-Glo MT Cell Viability Assay in HEK293 cells - 40 hour (AID 1224874); conditions: RealTime-Glo luminescence; max response: hits give low values; further: nearly all actives have a fitted effect of over 50% in size
Summary of the method: (§4)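 HEK293 + NanoLuc + prosubstrate, 600 cells/well; 5 h, 37 C/5% CO2; compound 23 nL in DMSO by pintool; 37 C; luminescence read at 0, 8, 16, 24, 32 and 40 h time points.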

[13] = A CellTox Green Cytotoxicity Assay to monitor cytotoxicity in HEK293 cells - 24 hour (AID 1224875); further: nearly all actives have a fitted effect of over 45% in size
Summary of the method: as §2

[14] = A CellTox Green Cytotoxicity Assay to monitor cytotoxicity in HepG2 cells - 16 hour (AID 1224876); further: nearly all actives have a fitted effect of over 45% in size
Summary of the method: (§5)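 Measurements at 0, 8, 16, 24, 32 and 40 h of treatment captured CellTox Green fluorescence in HepG2 cells that had been co-plated with reagent and preincubated 5 h at 37 C/5% CO2.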

[15] = qHTS RealTime-Glo MT Cell Viability Assay in HepG2 cells - 32 hour (AID 1224877); further: nearly all actives have a fitted effect of over 55% in size
Summary of the method: (§6)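 Compound treatment began 5 h after plating HepG2 cells (600/well) with NanoLuc luciferase and prosubstrate. Plates stayed at 37 C for 40 h; luminescence was captured at six time points, 0 h through 40 h.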

[16] = A CellTox Green Cytotoxicity Assay to monitor cytotoxicity in HepG2 cells - 24 hour (AID 1224878); further: nearly all actives have a fitted effect of over 45% in size
Summary of the method: as §5

[17] = A CellTox Green Cytotoxicity Assay to monitor cytotoxicity in HepG2 cells - 40 hour (AID 1224879); further: nearly all actives have a fitted effect of over 40% in size
Summary of the method: as §5

[18] = qHTS RealTime-Glo MT Cell Viability Assay in HEK293 cells - 0 hour (AID 1224880)
Summary of the method: as §4

[19] = A CellTox Green Cytotoxicity Assay to monitor cytotoxicity in HEK293 cells - 32 hour (AID 1224881); further: nearly all actives have a fitted effect of over 40% in size
Summary of the method: as §2

[20] = qHTS RealTime-Glo MT Cell Viability Assay in HepG2 cells - 24 hour (AID 1224867); further: nearly all actives have a fitted effect of over 50% in size
Summary of the method: as §6
On the % scale 0 is the no-effect control and ±100 the full control effect.

O=C(O)COC(=O)Cc1ccccc1Nc1c(Cl)cccc1Cl
inactive: Potency [1] | outcome [2] | Potency [3] | Potency [4] | activity change, positive = activation [5] 1.12% [at 42.5 µM] | Potency [6] | Potency [7] | Potency [8] | Potency [9] | Potency [10] | Potency [11] | max response [12] 5.48% | Potency [13] | Potency [14] | Potency [15] | Potency [16] | Potency [17] | Potency [18] | Potency [19]

Cc1occc1S
inactive: Potency [1] | outcome [2] | Potency [3] | Potency [4] | activity change, positive = activation [5] 9.5% | Potency [20] | Potency [6] | Potency [7] | Potency [8] | Potency [9] | Potency [10] | Potency [11] | max response [12] 3.01% | Potency [13] | Potency [14] | Potency [15] | Potency [16] | Potency [17] | Potency [18] | Potency [19]

CCN(CC)CCc1nc(-c2ccccc2)no1
inactive: Potency [1] | outcome [2] | Potency [3] | activity change, positive = activation [5] 0.733% [at 42.5 µM] | Potency [20] | Potency [6] | Potency [7] | Potency [8] | Potency [9] | Potency [10] | Potency [11] | max response [12] 0.0849% | Potency [13] | Potency [14] | Potency [15] | Potency [16] | Potency [17] | Potency [18] | Potency [19]

Cc1ccc(C(=O)C(C)CN2CCCCC2)cc1 (configuration not stated)
inactive: Potency [1] | outcome [2] | Potency [3] | Potency [4] | activity change, positive = activation [5] 4.97% [at 42.5 µM] | Potency [20] | Potency [6] | Potency [7] | Potency [8] | Potency [9] | Potency [10] | max response [12] 11.5% | Potency [13] | Potency [14] | Potency [15] | Potency [16] | Potency [18] | Potency [19]

CCCCCC(CO)CCC (configuration not stated)
inactive: Potency [1] | outcome [2] | Potency [3] | Potency [4] | activity change, positive = activation [5] 2.67% | Potency [20] | Potency [6] | Potency [7] | Potency [8] | Potency [9] | Potency [10] | Potency [11] | max response [12] 1.02% | Potency [13] | Potency [15] | Potency [16] | Potency [17] | Potency [18] | Potency [19]

CCN(CC)CCNC(C(=O)OCCC(C)C)c1ccccc1 (configuration not stated)
inactive: Potency [1] | outcome [2] | Potency [3] | activity change, positive = activation [5] 0.0727% [at 42.5 µM] | Potency [20] | Potency [6] | Potency [7] | Potency [8] | Potency [9] | Potency [10] | Potency [11] | max response [12] -10.1% | Potency [13] | Potency [14] | Potency [15] | Potency [16] | Potency [17] | Potency [18] | Potency [19]

O=C(O)C1CCC(C(=O)O)CC1 (configuration not stated)
inactive: Potency [1] | outcome [2] | Potency [3] | Potency [4] | Potency [20] | Potency [6] | Potency [7] | Potency [8] | Potency [9] | Potency [10] | Potency [11] | max response [12] -2.66% | Potency [13] | Potency [14] | Potency [15] | Potency [16] | Potency [18] | Potency [19]
